Sampled rows, rich in hits. Any-hit rate of the full collection: about 2.4%.
TMEM16A inh: mouse TMEM16A channel inhibition, primary screen | Q8BHY3 | HEK293 TMEM16A/YFP iodide influx fluorescence, ionomycin | actives 1.2% (n = 310,000) | AID 588511 | normalized B-score (activity score, 25-100; higher = stronger inhibition) at 10 µM;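 active = ratio plate-corrected score three or more library SD toward inhibition, starting fluorescence score within five deviations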;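 also: score derived from kinetic fluorescence span divided by baseline fluorescence per well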
CHT allo act: human CHT allosteric activation | Q9GZV3 | actives 0.49% (n = 310,000) | AID 488977 | B-score at 10 µM | CHT-expressing cells, membrane potential dye, choline EC20; hits give high values; LV-AA mutant CHT in HEK293 cells;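 active = initial fluorescence not abnormally high and integrated response B-score, plate-corrected, over 3 SD above library mean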
CHT inh: inhibits the human high affinity choline transporter | Q9GZV3 | CHT-expressing cells, membrane potential dye, choline response; hits give low values | B-score at 10 µM | actives 0.86% (n = 310,000) | AID 488975;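 active = B-score over 3 SD under the library average, and starting fluorescence ratio not unusually high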;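 also: choline stimulus applied at its EC90 after an EC20 pre-addition; B-score computed on integrated fluorescence ratio after choline addition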
ANO1 activ: activates or potentiates the mouse TMEM16A chloride channel; HEK293 TMEM16A/YFP-H148Q/I152L, iodide quench fluorescence; hits give low values; actives 0.3% (n = 340,000); B-score at 10 µM; Q8BHY3; AID 623877;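 active = fluorescence-ratio B-score plate-corrected deviation score at least 3 library SD below zero, with starting fluorescence score within 5 deviations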;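 also: channel opened by trigger with iodide after compound preincubation; score built on the fluorescence ratio of max minus min over baseline; more negative score means more quench and so TMEM16A activation or potentiation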
Numbers stand for hits; n = inactive; x = no result shown; ! = not confirmed by another sample.

SMILES | TMEM16A inh | CHT allo act | CHT inh | ANO1 activ
COc1cccc(NC(=O)c2ccccc2F)c1 | n | n | n | n
Cc1nc(Nc2ccccc2)sc1C(=O)c1ccccc1 | n | n | n | n
CC(=O)Nc1ccccc1OCC(=O)c1cc(C)n(Cc2cccs2)c1C | 100 | n | n | n
CC(=O)c1c(O)cc(C(C)C)n(-c2ccccc2)c1=O | n | n | n | n
Clc1c(CSc2nc3ccccc3o2)nc2ccccn12 | n | n | n | -21
COc1ccccc1NC(=O)c1nnn(Cc2ccccc2)c1NC(=O)C(F)(F)F | n | n | n | n
CC(C)OC(=O)c1cc(C(=O)c2cc(F)ccc2O)coc1=N | n | n | n | n
C[C@H](CO)N1C[C@H](C)[C@@H](CN(C)S(=O)(=O)c2cccs2)Oc2c(NC(=O)NC3CCCCC3)cccc2C1=O | x | x | x | n
Cc1ccc(S(=O)(=O)N2[C@@H](c3ccccc3)C(C(=O)O)=CC[C@H]2c2ccc(Cl)c(Cl)c2)cc1 | 100 | n | n | n
CC(C)n1c(=NC(=O)c2ccco2)c(C#N)cc2c(=O)n3ccccc3cc21 | n | 7.2 | n | n
Cc1nn2c3ccccc3n(Cc3ccccc3)c2nc1=O | n | n | n | -20
Cc1ccc2ncnc(Nc3ccccc3)c2c1 | n | n | n | n
COc1ccc(NC(=O)N2CCCCCC2)cc1OC | n | n | n | n
O=C(/C=C/c1ccco1)N(Cc1ccccc1F)C1CCS(=O)(=O)C1 (stereo not given) | n | n | n | n
O=C(NCCOc1nc(N2CCOCC2)nc(N2CCOCC2)n1)Nc1ccc(Cl)cc1 | n | n | n | -15
CCOC(=O)c1sc(NC(=O)c2cc(-c3ccccc3C)nc3ccccc23)c(C#N)c1C | 100 | n | n | n
COCc1c(C#N)c(NCc2cc(OC)c(OC)c(OC)c2)nc(C)c1[N+](=O)[O-] | 25 | n | n | n
CC(=O)NCCNC(=O)c1ccc(NC2=NC3CS(=O)(=O)CC3S2)cc1 (stereo not given) | n | n | n | -12
FC(F)(Cl)c1nnc2ccc(Sc3ccccn3)nn12 | n | n | n | n
Cn1c(=O)c2c(nc(Sc3ncnn3CC(=O)NC3CCCCC3)n2C)n(C)c1=O | n | n | n | n
COc1ccc(C(=O)NCCOC(C)C)cc1OC1CCN(C(C)=O)CC1 | n | n | n | n
COc1cc(/C=C2\C(=N)N3N=C(S(=O)(=O)CC(C)C)SC3=NC2=O)ccc1OC(=O)c1ccco1 | n | n | -5.43 | x
CCCCC(=O)N(c1ccc(C(=O)O)cc1)c1nc(-c2ccc(Cl)cc2)c(CC)s1 | 100 | n | n | n
CCN1CCS/C1=C\C=C\C1=[N+](CC)CCS1 | x | x | x | n
CC(C)Cn1c(SC(C)C(=O)NCC2CCCO2)nc2ccc(Cl)cc2c1=O (stereo not given) | x | x | x | -25
SMILES | TMEM16A inh | CHT allo act | CHT inh | ANO1 activ
CCOC(=O)c1ccccc1NC(=S)N1CCC(N2CCCCC2)CC1 | n | n | n | n
CCOc1ccccc1N=NC1C(=O)N(C(N)=S)N=C1C (stereo not given) | n | n | n | n
Cc1cccc(NC(=O)C(=O)NCCc2c[nH]c3ccccc23)c1C | n | n | n | -5.6
CC(=O)c1c(C(C)=O)c(C)n(-c2ccc(N)c(C)c2)c1C | n | n | n | n
O=C1CC(N2CCN(c3ccc(O)cc3)CC2)C(=O)N1Cc1cccs1 (stereo not given) | n | n | n | n
COc1ccc(C(=S)N2CCN(c3ccccc3C)CC2)cc1OC | x | x | x | n
COc1ccc2[nH]c3c(N4CCC(O)(c5cccc(C(F)(F)F)c5)CC4)ncnc3c2c1 | 100 | n | n | n
CN(C(=O)COC(=O)c1cc(NS(=O)(=O)c2cc([N+](=O)[O-])ccc2Cl)ccc1O)C1CCCCC1 | n | n | n | n
Cc1ccc(OCc2nnc(SCc3nc4ccccc4[nH]3)n2Cc2ccco2)cc1 | 100 | n | n | n
NC(=O)C1CCCN(C(=O)c2ccc(S(=O)(=O)N3CCCCCC3)cc2)C1 (stereo not given) | x | x | x | -13.4
COCCNC(=O)c1cnn2c(C(F)(F)F)cc(-c3ccc(C)cc3)nc12 | n | n | n | -5.2
CCCCN(CC)CCCNC(=O)c1cn(CC)c2ccc(S(=O)(=O)N3CCc4ccccc4C3)cc2c1=O | n | n | -13 | n
O=C(COC(=O)CNC(=O)c1ccccc1F)Nc1ncc(Cl)cc1Cl | x | x | x | n

From PubChem
